# Test results as given in PubChem BioAssay AID1645872 (National Center for Advancing Translational Sciences (NCATS), 2021).
# Inconclusive results are not listed. Calls of active or inactive are those of the source. The call rests on the fitted dose curve; in most records, active means well fitted inhibition curve with a large enough effect; inconclusive means small, poorly fitted or top-dose-only effect; inactive means flat fitted curve, though single readings scatter.
# Molecular target: Papain (Carica papaya) (UniProt P00784)
# Sequence (P00784 whole entry, looked up): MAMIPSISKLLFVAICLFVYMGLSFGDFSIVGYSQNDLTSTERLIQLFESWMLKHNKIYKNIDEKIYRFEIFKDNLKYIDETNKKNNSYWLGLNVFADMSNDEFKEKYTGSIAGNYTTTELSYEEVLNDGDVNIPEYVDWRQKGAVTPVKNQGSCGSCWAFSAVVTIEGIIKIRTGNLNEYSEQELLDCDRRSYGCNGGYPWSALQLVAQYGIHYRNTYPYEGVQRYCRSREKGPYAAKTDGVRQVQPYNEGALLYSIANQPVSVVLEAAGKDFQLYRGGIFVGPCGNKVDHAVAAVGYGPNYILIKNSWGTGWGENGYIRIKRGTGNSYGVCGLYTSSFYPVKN
# Experiment: Confirmatory qHTS assay for inhibitors of the protease papain
# Conditions: papain Z-FR-AMC cleavage, fluorescence
# Description: Principal Investigator: Sam Michael National Center for Advancing Translational Sciences, National Institutes of Health, Rockville, MD Current high-throughput screening (HTS) assay validation is often a manual process, though this can be enhanced by design-of-experiment approaches. An artificial intelligence-driven (AI/ML) assay optimization was developed as part of the NCATS A Specialized Platform for Innovative Research Exploration (ASPIRE) Initiative to accelerate preclinical drug discovery. We describe the development of an autonomous Cloud-based computational driven assay optimization system using the Kebotix adaptive optimization algorithm. […]
# PROTOCOL TABLE SEQUENCE No. (e.g., 1, 2, 3, etc.); PARAMETER (e.g., Cells, Incubation, Reagent, etc.); VALUE and DESCRIPTION. 1; Reagent; 3 uL; 4/3x Enzyme solution (working concentration of 5 nM) or 3 uL buffer 2; Compounds; 17 nL; library compounds and controls (working concentration of 169 nM - […]) 3; Time; 15 min; room temperature incubation 4; Reagent; 1 uL; 4x 2 uM Z-FR-AMC substrate 5; Centrifugation; 1000 rpm; 15 sec centrigure 6; Detection; Fluorescence Read 1; ViewLux plate reader 7; Time; 10 min; room temperature incubation 8; Detection; Fluorescence Read 2; ViewLux plate reader NOTES (numbers refer to Sequence numbers above; values are from representative experiments) 1; Dispense 3 uL of [4/3x] […]
structure (smiles),measurement,value
Cc1ccc(S(=O)(=O)N[C@@H](CCCCN)C(=O)CCl)cc1,Potency,647 nM (active)
